For 40 compounds, Potency results are on record in PubChem BioAssay (NCATS).

The structures appear in SMILES notation. Records with an inconclusive call do not appear. Where a call stands in place of a potency, no number is given. The source made the active and inactive calls. Calls come from the whole dose curve; as a rule, active = well fitted inhibition curve with a large enough effect; inconclusive = small, poorly fitted or top-dose-only effect; inactive = no such curve, though single readings can be large or run the other way.
Potency is the fitted concentration of half-maximal effect.

Sequence of Rap guanine nucleotide exchange factor 3 (Homo sapiens) (O95398 whole entry, looked up): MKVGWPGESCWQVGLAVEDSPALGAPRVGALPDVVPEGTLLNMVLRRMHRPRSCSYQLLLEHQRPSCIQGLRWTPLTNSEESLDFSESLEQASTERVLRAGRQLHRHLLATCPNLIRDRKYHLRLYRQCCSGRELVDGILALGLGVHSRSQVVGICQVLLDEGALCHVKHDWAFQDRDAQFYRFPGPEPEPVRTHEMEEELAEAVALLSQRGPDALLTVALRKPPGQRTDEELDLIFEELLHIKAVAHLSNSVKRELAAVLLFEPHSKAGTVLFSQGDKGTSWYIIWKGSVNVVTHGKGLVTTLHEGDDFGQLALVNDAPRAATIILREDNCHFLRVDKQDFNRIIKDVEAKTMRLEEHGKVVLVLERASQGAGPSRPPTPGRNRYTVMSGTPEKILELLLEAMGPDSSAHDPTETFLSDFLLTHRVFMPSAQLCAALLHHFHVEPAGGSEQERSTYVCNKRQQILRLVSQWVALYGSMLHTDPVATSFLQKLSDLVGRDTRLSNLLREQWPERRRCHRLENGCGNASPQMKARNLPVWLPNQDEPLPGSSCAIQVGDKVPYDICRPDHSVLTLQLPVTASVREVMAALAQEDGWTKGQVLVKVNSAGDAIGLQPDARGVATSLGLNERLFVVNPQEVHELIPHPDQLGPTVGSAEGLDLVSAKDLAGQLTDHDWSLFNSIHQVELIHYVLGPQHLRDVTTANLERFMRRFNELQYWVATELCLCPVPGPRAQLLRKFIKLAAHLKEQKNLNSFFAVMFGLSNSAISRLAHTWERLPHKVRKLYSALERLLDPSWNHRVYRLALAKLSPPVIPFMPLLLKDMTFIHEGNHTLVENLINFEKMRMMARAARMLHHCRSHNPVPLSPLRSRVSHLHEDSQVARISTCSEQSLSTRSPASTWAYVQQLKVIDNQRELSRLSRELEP

This test has as its target Rap guanine nucleotide exchange factor 3 (Homo sapiens) (UniProt O95398). Kind of test: Confirmatory qHTS for antagonist of cAMP-regulated guanine nucleotide exchange factor 3 (EPAC1) (AID 1645880). Note: nearly all actives have a fitted effect of over 55% in size. Conditions: EPAC1 Rap1B-BODIPY-GDP exchange, fluorescence; series mostly up to 115 µM. From the text: Assay Provider (PI): Xiaodong Cheng Ph.D. The University of Texas Medical Branch, […], TX MLPCN Grant: NS066510 In multi-cellular eukaryotic organisms, the effects of cAMP are transduced by two ubiquitously-expressed intracellular cAMP receptors, the classic protein kinase A/cAMP-dependent protein kinase (PKA/cAPK) and the more recently discovered exchange protein directly activated by cAMP/cAMP-regulated guanine nucleotide exchange factor (EPAC/cAMP-GEF). Both PKA and EPAC are ubiquitously expressed in all tissues, and an increase in intracellular cAMP levels will lead to the activation of both PKA and EPAC. Therefore, careful dissections of the individual role and relative contribution of EPAC and PKA within the overall cAMP signaling in various model systems are critical for further elucidating the mechanism of cAMP signaling. To date no EPAC-specific antagonists and agonist, as well as isoform-specific agonists have been reported, and developing EPAC-specific pharmacological probes to determine the physiological functions that EPAC play in the overall cAMP-mediated signaling remains a major challenge within the research field. Furthermore, identified regulators of EPAC may lead to new mechanism-based therapeutic strategies specifically targeting the EPAC / cAMP-signaling components as EPAC has been implicated to play important roles in major human pathological conditions such as diabetes, heart disease, and cancer. This qHTS will be used to screen the Molecular Libraries Small Molecule Repository (MLSMR) as a concentration-titration series using the NCGC unique quantitative screening (qHTS) platform to find activators for EPAC1. In addition, this assay will also be used as a counterscreen for the EPAC2 qHTS. This fluorescent based assay is developed and validated for EPAC1 that measures exchange using EPAC effector Rap1 complex with BODIPY-GDP, a GDP analog with a tethered fluorophores. Activators are identified by monitoring the change in fluorescence signal as the exchanged free BODIPY-GDP has a reduced fluorescence compared to Rap1-bound BODIPY-GDP. Increase in signal (activation) is the desired outcome for the EPAC1 agonist while no activity in this assay is desired for the EPAC2 agonist counterscreen. Reference: [1] de Rooij, J., Zwartkruis, F. J., Verheijen, M. H., Cool, R. H., Nijman, S. M., Wittinghofer, A., and Bos, J.L. (1998) Nature 396, 474-477. Kawasaki, H., Springett, G. M., Mochizuki, N., Toki, S., Nakaya, M., Matsuda, M., Housman, D. E., and Graybiel, A. M. (1998) Science 282, 2275-2279.
Briefly, three uL of reagents (100 nM EPAC1, 250 nM RAP1B-BODIPY-GDP, 50 uM GDP) were dispensed into a 1536-well Greiner black solid-bottom medium binding assay plate. Controls and test compounds (23 nL) were transferred to the plate via a Kalypsys pin tool equipped with a 1536-pin array. The plates were centrifuged at 1,000 rpm for 15 seconds followed by 5 minute incubation at room temperature. The assay plates were read at 5 minute intervals for 30 minutes in the ViewLux plate reader using 480nm excitation and 540nm emission filters. The results were normalized to the […] positive control ATA and DMSO.
As for `COc1ccc(C(C)=NNc2ccc([N+](=O)[O-])cc2S(=O)(=O)Nc2ccccc2C(=O)O)c(OC)c1`, the Potency is 37.9 µM (active). In the case of `CN1\C(=C/C=C/C=C/C=[N+](C)C)C(C)(C)c2ccccc21` it was 39.8 µM (active). In the case of `CC1(C)CC[C@]2(C(=O)n3ccnc3)CC[C@]3(C)[C@H](C(=O)C=C4[C@@]5(C)C=C(C#N)C(=O)C(C)(C)[C@@H]5CC[C@]43C)[C@@H]2C1` it was 14.1 µM (active). Take `Cc1ccc(N(CCC#N)C(=O)COC(=O)c2ccccc2SCC(=O)N2CCCC2)cc1`: the Potency entry was “inactive”. In the case of `O=C1C(Cl)=C(NC(=O)c2ccccc2)C(=O)C(Cl)=C1NC(=O)c1ccccc1` it was “inactive”.

On to `O=C(COC(=O)Cc1ccc(Cl)cc1)Nc1ccc2[nH]c(=O)[nH]c2c1`, for which the Potency result is “inactive”. The same measure for `CCOc1ccccc1C(=O)N(Cc1cccs1)c1ccc(Cl)cc1`: “inactive”; for `CCn1nc([N+](=O)[O-])c(C(C#N)c2nc3cc(C(F)(F)F)ccc3s2)c(Cl)c1=O` (stereo not given): 12.6 µM (active); for `C/C(=N\NC(=O)c1cc2ccccc2cc1O)c1cc2ccccc2o1`: 37.9 µM (active).

Consider `CC(C)c1ccc(N(C(=O)c2csnn2)C(C(=O)NC(C)(C)C)c2cccnc2)cc1` (stereo not given), for which the Potency result is “inactive”. Take `CN1/C(=C\C=C(/C#N)C(=O)Nc2ccccc2F)C(C)(C)c2ccccc21`: the Potency result was “inactive”. The same measure for `O=S(c1ccc2ccccc2c1)c1cnns1` (stereo not given): “inactive”; for `Cn1c(=O)c2c(nc(N3CCOCC3)n2CCSc2ncccn2)n(C)c1=O`: “inactive”. The same measure for `CC(=O)NC(c1ccco1)c1cc(Cl)c2cccnc2c1O` (stereo not given): “inactive”; for `COc1ccc(C=NNc2ccc(S(=O)(=O)Nc3ccccc3C(=O)O)cc2[N+](=O)[O-])c(OC)c1`: 15.1 µM (active). In the case of `C=CCN(c1ccccc1)S(=O)(=O)c1cccc(C(=O)N2CC(C)CC(C)C2)c1` (stereo not given), the Potency entry is “inactive”.

As for `COc1ccc(CCNC(=O)CCc2nc3sc4c(c3c(=O)[nH]2)CCCC4)cc1`, the Potency is 84.9 µM (active). The same measure for `Cc1cc(C)cc(-c2nnc(SCc3ccc(C(=O)O)cc3)o2)c1`: “inactive”; for `O=C(O)c1ccc(Nc2ncnc3ccccc23)cc1`: “inactive”; for `COc1ccc(Cl)cc1NC(=O)CN(C)C(=O)c1cc2c(s1)CCC(C)C2` (stereo not given): “inactive”.

Take `Cc1sc2ncnc(N3CCCC(C)C3)c2c1C` (stereo not given): the Potency result was “inactive”. As to `CC(C)C[C@H](NC(=O)[C@H](Cc1ccccc1)n1c(=O)[nH]c2ccccc2c1=O)C(=O)N1CCC(C(=O)O)CC1`, the Potency result was “inactive”. For the compound `Cc1nc(-c2cccc(NC(=O)Cc3ccccc3)c2)cs1`, the Potency result was “inactive”.

For `O=C(/C=C/c1ccc2c(c1)OCO2)Nc1cc(S(=O)(=O)N2CCOCC2)ccc1N1CCOCC1`, the Potency entry is “inactive”. In the case of `CCOC(=O)N1CCN(C(=O)CSc2nnc(Cc3ccccc3)o2)CC1` it was “inactive”; in that of `O=C1NN(c2cccc(Br)c2)C(=O)/C1=C/c1ccc(-c2cc([N+](=O)[O-])ccc2O)o1`, 16.9 µM (active). In the case of `CCc1ccccc1N(CC(=O)NCCc1ccccc1)C(=O)CCC(=O)Nc1ccccn1` it was “inactive”; in that of `O=C(Nc1ccc(F)cc1F)C1CCN(c2ncccn2)CC1`, “inactive”; in that of `CCOc1cc(CNc2ccc(O)cc2)cc(Br)c1OCc1ccccc1`, 75.7 µM (active).

For the compound `COc1ccccc1/C=C/C=C1\Oc2c(ccc(O)c2CN(C)C)C1=O`, the Potency result was “inactive”. The same measure for `COc1ccc(/C=N/NC(=O)c2cccnc2)cc1CN1CCCc2ccccc21`: “inactive”; for `CC(C)(C)c1ccc(-c2nc(SCC(=O)Nc3ccc(Cl)cc3)[nH]c(=O)c2C#N)cc1`: 84.9 µM (active); for `CCN1/C(=C/C(C)=C/c2sc3ccccc3[n+]2CC)Sc2ccccc21`: 50.1 µM (active).

Consider `Cc1cc(C)c(OCC(=O)Nc2ccccc2N2CCCCC2)c(C)c1`, for which the Potency entry is “inactive”. The same measure for `CC1=NOC(=O)/C1=C\c1ccc(-c2cc(Cl)ccc2Cl)o1`: 23.9 µM (active); for `Cc1cc(C)c(S(=O)(=O)N2CCCCC2CCNC(=O)C(=O)NCC2CCCO2)c(C)c1` (stereo not given): “inactive”. The same measure for `O=S(=O)(Nc1nccs1)c1ccc(NCc2cc(Br)cc(Br)c2O)cc1`: 56.2 µM (active). The same measure for `O=c1cc(CSc2ccccc2)nc(-c2ccncc2)[nH]1`: “inactive”. With `O=C(CCC1CCCC1)Nc1ccc([N+](=O)[O-])cn1`, the Potency entry was “inactive”. In the case of `CCOc1cccc(CC(=O)NCc2ccc3c(c2)CCN3C(C)=O)c1OCC`, the Potency result is “inactive”.
